Compound activity as filed in PubChem BioAssay.
HT1080 IDH1KD tx: kills HT-1080 cells with IDH1 knockdown | Potency, µM (doses to about 46.1 µM), for the others: at the top dose activity, negative = toxicity, usual class: cytotoxic | 2% of 360,000 active | HT-1080 IDH1 knockdown viability, ATP luminescence, 48 h;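 further: potency means the concentration at half of the fitted maximal effect; 0% = DMSO wells and -100% = cell-free medium wells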
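Cytotoxicity counter-line: IDH1KD HT-1080, 48 h, CellTiter-Glo. Curves classed by r2, magnitude and activity.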
DT40 TDP1 CPT: growth inhibition of DT40 Tdp1-/-;hTDP1 cells with camptothecin (screen for TDP1 inhibitors) | 12% of 420,000 active | Potency, µM (highest dose often 46.2 µM), for the others: top-dose activity change, negative = growth inhibition, most hits filed as inhibitors | chicken DT40 Tdp1-/-;hTDP1 cells + 20 nM CPT, ATP luminescence, 48 h; further: potency means the concentration at half of the fitted maximal effect; nearly all actives have a fitted effect of over 55% in size
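Chicken DT40 Tdp1-/- cells complemented with human TDP1, 400 cells/well, exposed to compounds plus 20 nM camptothecin for at least 48 h at 37 C; viability read as ATP content by CellTiter-Glo luminescence.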
IL1B secr inh: inhibitors of inflammasome signaling (IL-1 beta secretion). THP-1 LPS/ATP IL-1B secretion, AlphaLISA, 16 h; active compounds read low. activity change, % at 57.5 µM. 4.7% of 360,000 active. AID 743279; in the data active means activity change below about -50%; inconclusive means mostly about -30% to -49%
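Secreted IL-1B measured by AlphaLISA bead assay after 16 h compound exposure of THP-1 cells; compounds (final up to 57.5 uM) added 1 h before LPS (250 ng/mL) and ATP (1.25 mM) stimulation; lower signal means less secretion.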
DT40 TDP1 no CPT: qHTS for Inhibitors of human tyrosyl-DNA phosphodiesterase 1 (TDP1): qHTS in cells in absence of CPT; DT40 Tdp1-/- hTDP1 cells, no CPT, ATP luminescence, 48 h; Potency, µM (top dose mostly 46.2 µM), inactives show top-dose activity change, negative = growth inhibition, most hits filed as inhibitors; 15% of 420,000 active; AID 686978, 2013; further: potency means the concentration at half of the fitted maximal effect; nearly all actives have a fitted effect of over 55% in size
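A cellular qHTS used chicken DT40 cells lacking endogenous Tdp1 but carrying stably transfected human TDP1. Compounds were applied without camptothecin, and cell growth kinetics were judged by ATP-dependent luminescence after ≥48 hr.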
HT1080-NT tox: kills 2HG-producing HT-1080-NT fibrosarcoma cells | HT-1080-NT fibrosarcoma viability, CellTiter-Glo ATP luminescence, 48 h | Potency, µM (top dose mostly 46.1 µM), for inactives: top-dose activity, negative = less viability, hits mostly cytotoxic | 1.6% of 360,000 active | AID 686970;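 further: NT is the 2HG producing partner of a matched IDH1 knockdown line; potency means the concentration at half of the fitted maximal effect; 0% = DMSO-treated cells and -100% = media-only wells without cells; nearly all actives have a fitted effect of over 55% in size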
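Read-out is CellTiter-Glo luminescence after 10 minutes at room temperature, following 48 hours' compound treatment of HT-1080-NT cells (750 cells/well, RPMI, 5% FBS, 37 degrees C).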
Active calls of the source: *; ? = inconclusive; . = not tested or not shown. Shown are actives, neighbours in structure and some others; about 19% of the full set was active somewhere. Unless noted, the call rests on the fitted dose curve; in most records, active means well fitted curve in the direction sought with a large enough effect; inconclusive means small, poorly fitted or top-dose-only effect, or another doubt; inactive means no such curve, though single readings can be large; an effect the other way counts as inactive or inconclusive. Unless noted, on the % scale 0 is the no-effect control and ±100 the full control effect.

SMILES	HT1080 IDH1KD tx	DT40 TDP1 CPT	IL1B secr inh	DT40 TDP1 no CPT	HT1080-NT tox
COc1ccc(Nc2ncnc3ccc(Br)cc23)cc1OC	-10%	18µM*	-14	?	-16%
CCOc1ccccc1N1CCN(C(=O)c2cc3cc(OC)ccc3[nH]2)CC1	21%	?	0	?	9%
CCCc1cc(=O)[nH]c2nnc(SCC(=O)NC3CCCCC3)n12	4%	1%	1	-5%	10%
Cc1ccccc1-c1csc(C(C)(O)c2cccnc2)n1 (stereo unspecified)	2%	?	33	?	1%
Cc1nn(-c2ccccn2)c2c1C(=O)C(Br)CC2 (stereo unspecified)	-4%	5.2µM*	-106*	3.7µM*	-8%
C[C@H]1CCC(=O)N(CCSc2ccc(Br)cc2)CC1	15%	16µM*	-2	18µM*	10%
COc1ccc2c(c1)c(C(O)CN1CCN(Cc3ccc4c(c3)OCO4)CC1)c(C)n2C (stereo unspecified)	-29%	?	-15	23µM*	-27%
